# Several values for one entry are separate records, joined by “and”; a condition that tells them apart may be missing. Equal values may be shown once. In all, about 130,000 compounds went through this assay and about 350 (0.27%) were called active. The sample holds actives, similar compounds and a random draw of the others, so the mix is not that of the screen. No stated cut-off is given here; in the data, active means z-score below about -2 (passing the limit was not always enough); inactive means the rest. A structure can be active in one record and inactive in another.
# Assay: PubChem AID 504770
# Details: E. coli YBA685 rctB-dependent plasmid, OD600 growth, 3 h; stronger effect = lower value
row,Structure (SMILES),z-score
1,CCc1ccc(CCC(=O)O)cc1,0.8 (inactive)
2,N#Cc1c(SCC(=O)C23CC4CC(CC(C4)C2)C3)sc2c(=O)[nH]c(=O)[nH]c12,-0.7 (inactive)
3,C[N+]1(CC(O)COc2ccccc2F)CCOCC1 (configuration not stated),0.45 (inactive)
4,C/C=C/C(=O)Nc1ccc(N2CCN(c3ccc(C(F)(F)F)cn3)CC2)nc1,0.05 (inactive)
5,COc1ccccc1-c1nnc(C2CCN(S(=O)(=O)c3ccc(C)cc3)CC2)o1,0.85 (inactive)
6,O=C(NC1CCCC1)c1cc(-c2ccc(Br)cc2)on1,-2.5 (active)
7,OCc1nc(-c2ccccc2)cs1,-0.45 (inactive)
8,CCCCn1c2ccccc2c2n[nH]c(=S)nc21,-0.4 (inactive) and 1.45 (inactive)
9,Cn1[nH]c2nc3[nH]n(C)c(=O)c3c(-c3ccccc3)c2c1=O,0.65 (inactive)
10,CCOC(=O)/C(=C(/C)N1CCCC1)P(=S)(N1CCOCC1)N1CCOCC1,-1.8 (inactive)
11,Cc1ccccc1C(CC(=O)O)N1Cc2ccccc2C1=O (configuration not stated),-0.8 (inactive)
12,CC1(C)CC(=O)c2c(SCCO)sc(C#N)c2C1,-0.35 (inactive)
13,CC(=O)Oc1cccc2c1OC(C)(C)C2,1.6 (inactive)
14,CC(=O)NCc1ccc(C(=O)COC(=O)c2cc(-c3ccccc3)nn2-c2ccccc2)o1,0.5 (inactive)
15,COc1cc(CNc2ccc3[nH]c(=O)[nH]c3c2)ccc1OCC(N)=O,1.6 (inactive)
16,CCOc1ncccc1C(=O)OCC(=O)N1C(C)CCCC1C (configuration not stated),-5.9 (active)
17,Cc1oc2cc(O)ccc2c(=O)c1-c1nc2ccccc2[nH]1,-0.6 (inactive)
18,COc1ccc2oc(=O)c(C(=O)NC(C)(C)C)cc2c1,-0.45 (inactive)
19,CC(=O)Oc1ccc(OC(C)=O)c2c1C1C=CC2CC1,0.85 (inactive)
20,O=C(CCSc1nc(-c2ccco2)cc(C(F)(F)F)n1)N1CCCC1,0.85 (inactive)
21,N#CC1=C(N)C(C#N)(C#N)C(c2cccs2)C=C1C1CC1 (configuration not stated),-0.95 (inactive)
22,Cc1c(C(=O)NCc2ccc(OC(C)C)cc2)oc2ccc3c(c12)C=CC(C)(C)O3,0.85 (inactive)
23,COC(=O)CN1C(=O)C(C)(C)Oc2ccc(C(=O)Nc3cccc(OC)c3)cc21,-0.45 (inactive)

row,Structure (SMILES),z-score
1,CCCc1nc2c3ccccc3ncn2n1,-5.5 (active)
2,Cc1cccc(NC2=NC3CS(=O)(=O)CC3S2)c1 (configuration not stated),-0.4 (inactive)
3,Cc1ccc(C(=O)C(C)Sc2nnc3ccccn23)cc1 (configuration not stated),-0.05 (inactive)
4,CCc1ccc(C(=O)CCC(=O)O)s1,-3.1 (active)
5,O=C1Nc2ccccc2C1=Nc1cccc(C(F)(F)F)c1,-1.05 (inactive)
6,S=C(Nc1ccccc1)NC1CC2CCCC(C1)N2C1CC1 (configuration not stated),-0.5 (inactive)
7,CC(C)N1CCC(=O)N(c2ccccc2Cl)C1=O,0.25 (inactive)
8,O=C1CC2(CCN(C(=O)Cc3ccccc3)CC2)Oc2ccccc21,2.85 (inactive)
9,CCc1cccc(NS(=O)(=O)c2cc(Br)cc3c2N(C(=O)C2CC2)CC3)c1,-2.9 (active)
10,O=C(Nc1ccccc1)C1CCN(C(=O)c2cccs2)CC1,0.15 (inactive)
11,CC(Sc1nc(N)nc(N)n1)C(=O)NC1(C#N)CCCCC1 (configuration not stated),-0.4 (inactive)
12,CN1/C(=C\C(=O)COC(=O)C(C)(C)C)C(C)(C)c2ccccc21,-0.4 (inactive)
13,Cc1cc(C(=O)COC(=O)C2CC2C)c(C)n1-c1cccc(S(=O)(=O)N2CCOCC2)c1 (configuration not stated),-0.5 (inactive)
14,CC(CC(=O)OCc1ncc(-c2ccccc2)o1)c1ccccc1 (configuration not stated),0.65 (inactive)
15,NS(=O)(=O)c1cc(OCC(F)(F)F)ccc1OCC(F)(F)F,-0.85 (inactive)
16,CC(C)CNC(=O)c1cc(-c2ccc(Br)cc2)on1,-0.2 (inactive)
17,O=C1CCC(C2CCC(=O)CC2)CC1,-0.55 (inactive)
18,CC(=O)Nc1ccc(C(=O)N(C)Cc2cccc(F)c2)cc1,1.3 (inactive)
19,CCC(=O)N1CCc2cc(Br)cc(S(=O)(=O)NCCN3CCN(c4ccccc4F)CC3)c21,-0.85 (inactive)
20,C=CCN(CC=C)C(=O)COc1ncnc2sccc12,-0.3 (inactive)
21,Cc1cccc(C(=O)Nc2nnc(/N=C/c3ccc(Br)s3)s2)c1,-0.85 (inactive)
22,Clc1ccc2c(Sc3nncn3-c3ccccc3)ccnc2c1,0.2 (inactive)
23,O=C(OCC(=O)N1CCCC1)c1ccccc1OCc1ccccc1Cl,0.2 (inactive)

row,Structure (SMILES),z-score
1,COc1ccc(-c2nc3cc(N=Cc4cccc(OC)c4O)ccc3o2)cc1,0.1 (inactive)
2,COc1ccc(-c2ocnc2C(=O)O)cc1,-0.1 (inactive)
3,O=C1CCCC2=C1C(c1ccccn1)C1=C(CCCC1=O)O2,-2.45 (active)
4,O=C(OCN1C(=O)c2ccccc2C1=O)c1ccccc1O,0.65 (inactive)
5,O=C(O)C(Cc1ccccc1)Nc1ncnc2sc3c(c12)CCC3 (configuration not stated),0.65 (inactive)
6,CCc1ccc(C(=O)COC(=O)c2cccc(-n3cccc3)c2)s1,1.2 (inactive)
7,c1ccc(-n2nnnc2Sc2nc(C3CC3)n(-c3ccccc3)n2)cc1,0.25 (inactive)
8,O=C1C=CC(=O)N1c1ccc(Br)cc1,0.05 (inactive)
9,NC(=O)CSc1ccccc1NC(=O)c1cc(-c2cccs2)nn1-c1ccccc1,3.15 (inactive)
10,Cc1cc(C(=O)OCC(=O)N2C(C)CCCC2C)c2ccccc2n1 (configuration not stated),0.05 (inactive)
11,CCNCC(=O)Nc1ccc(NC(C)=O)cc1,0.15 (inactive)
12,CS(=O)(=O)Nc1ccccc1C(=O)OCC(=O)NC1CC1,-0.75 (inactive)
13,O=C1NN(c2ccc(Cl)c(Cl)c2)C(=O)/C1=C\C=C\c1ccccc1,0.25 (inactive)
14,COc1ccc(C2CC(=O)C3=C(C2)NC(=O)CC3c2ccc3c(c2)OCO3)cc1 (configuration not stated),0.05 (inactive)
15,CC(C)c1c(O)c2ccccc2[nH]c1=O,-0.4 (inactive)
16,CSc1nc(=O)n(Cc2ccccn2)c2c1CCC2,-0.15 (inactive)
17,CC(C(=O)O)C(C(=O)O)C(C)c1ccccc1 (configuration not stated),-0.7 (inactive)
18,O=C(CCS(=O)(=O)c1cc(Br)cc2c1N(C(=O)C1CC1)CC2)NCc1ccc(F)cc1,-0.8 (inactive)
19,O=C(NCCN1CCOCC1)C1CCN(C(=O)c2cc3sccc3n2Cc2ccc(F)cc2)CC1,-0.45 (inactive)
20,Cc1c(C(=O)NC2CCCCC2)sc2nc(-c3ccc(F)cc3)cn12,0.15 (inactive)
21,CCOc1ncccc1C(=O)Nc1ccc2c(c1)OCCO2,-0.25 (inactive)
22,CCc1cccc(NC(=O)CC(=O)Nc2ccc3nc4n(c(=O)c3c2)CCCCC4)c1,0.6 (inactive)
23,Cc1nnsc1C(=O)NC(=O)c1ccccc1O,0.45 (inactive)

row,Structure (SMILES),z-score
1,O/N=C/c1cccc(Cl)c1,-0.05 (inactive)
2,O=C1CCCC2=C1C(c1ccccn1)Nc1ccc3ncccc3c12 (configuration not stated),-0.55 (inactive)
3,COC(=O)c1sc(=S)n(-c2ccc(C)cc2)c1N,0.95 (inactive)
4,O=C(Cn1nnc(-c2ccccc2)n1)NC(=O)NCc1ccccc1,-0.5 (inactive)
5,Cc1cc(C(=O)Oc2ccc(C(=O)c3ccc(F)cc3)cc2)on1,-0.2 (inactive)
6,CCOC(=O)C(Cc1ccccc1)C(=O)Nc1cccc(C)n1 (configuration not stated),-0.4 (inactive)
7,Cc1ccc2c(c1)c1c(n2CC(O)CN2CCCCC2)C(=O)CCC1 (configuration not stated),-0.35 (inactive)
8,CCOC(=O)CN1C=NS(=O)(=O)c2ccccc21,0.4 (inactive)
9,O=C(COc1c(-c2ccco2)oc2ccccc2c1=O)NCCc1ccccc1,0.9 (inactive)
10,Cc1ccc(NC(=O)Cn2cc3c(n2)CCC(C)C3)c(Cl)c1 (configuration not stated),-0.6 (inactive)
11,CCN1CCN(c2ccc(NC(=O)[C@H](Cc3ccccc3)N3Cc4ccccc4C3=O)cc2)CC1,1.2 (inactive)
12,CCc1n[nH]c(=O)c2cc3sccc3n12,-0.2 (inactive)
13,Cc1csc(=O)n1CC(=O)OCC(=O)c1ccc(Cl)s1,1.15 (inactive)
14,Cc1ccccc1NC(=O)NC(=O)CC#N,0.45 (inactive)
15,Cc1ccc(-c2nnc(NCc3ccco3)c3ccccc23)cc1C,-0.6 (inactive)
16,O=c1c(/C=N\O)coc2ccc(F)cc12,1.15 (inactive)
17,Nc1nc(/C(=C/CC(=O)O)C(=O)N[C@@H]2C(=O)N3C(C(=O)O)=CCS[C@H]23)cs1,-1.1 (inactive)
18,CCCc1cc(=O)oc2c1c(C)nn2C,0.15 (inactive)
19,CCCCSc1nnc2c(=O)[nH]c(=O)[nH]c2n1,-1.6 (inactive)
20,COC(=O)C(C)N(C#N)c1nc(N(C)C)nc(N(C)C)n1 (configuration not stated),-0.3 (inactive)
21,O=C(NC1CCCC1)c1cc(-c2ccccc2)on1,0.55 (inactive)
22,COc1ccc(C2C(C#N)(C#N)C2(C#N)C#N)cc1,0.05 (inactive)
23,O=C(CSc1ccccn1)Nc1cc(C(F)(F)F)cc(C(F)(F)F)c1,-0.4 (inactive)

row,Structure (SMILES),z-score
1,Cc1ccccc1C(=O)Nc1ccccc1N1CCN(C)CC1,0.25 (inactive)
2,N#CC1(C#N)C(c2ccc(Cl)c(Cl)c2)C1(C#N)C#N,-6.85 (active)
3,Cc1ccccc1NC(=O)CSC(=O)c1ccccc1,0.6 (inactive)
4,CC(=O)Oc1cccc2c1C(=O)C=CC2=O,-6.5 (active)
5,CO/N=C(/C(=O)N[C@@H]1C(=O)N2C(C(=O)O)=C(CSc3nc(=O)c(O)nn3C)CS[C@H]12)c1csc(N)n1,-4.8 (active) and -2 (inactive)
6,COCCn1c(C)cc(C(=O)COC(=O)Cn2c(C)csc2=O)c1C,-0.2 (inactive)
7,CCCCn1c2ccccc2c2nc3ccccc3nc21,0.05 (inactive)
8,O=C(COC(=O)/C=C/c1cn(-c2ccccc2)nc1-c1ccccc1)NC1CC1,-2.45 (inactive)
9,Cc1ccc(NNC(=O)C(C)(C)O)c(C)c1,-0.15 (inactive)
10,CC1Cc2cc(S(=O)(=O)NCCC(=O)Nc3ccc(F)cc3F)ccc2N1C(=O)C1CC1 (configuration not stated),-0.8 (inactive)
11,CCSc1nnc(SCC(=O)c2ccc3[nH]c(=O)[nH]c3c2)s1,1.6 (inactive)
12,O=C1NC(=Nc2ccc(O)cc2)S/C1=C\c1ccc(C(=O)O)cc1,-0.6 (inactive)
13,COC(=O)c1cc2occc2n1Cc1ccc(C)cc1,0.3 (inactive)
14,N#CC1=CN(Cc2ccccc2)C=C(/C=N/Nc2ccc(F)cc2)C1,-0.9 (inactive)
15,CC(=O)Nc1ccc(N2C(=O)C=CC2=O)cc1,-2.5 (active)
16,CCCOc1ccc(C2C3=C(CCCC3=O)OC3=C2C(=O)CCC3)cc1,-0.45 (inactive)
17,COc1ccc(NC(=O)c2cc(F)cc3c2OCOC3)cc1,1.45 (inactive)
18,Cc1ccccc1C(=O)N(CC#N)CC#N,-0.6 (inactive)
19,Cc1onc(-c2c(Cl)cccc2Cl)c1/C=N/O,-0.4 (inactive)
20,COc1cc(/C=C2/C(=O)Nc3cc(Cl)ccc32)cc(OC)c1O,0.9 (inactive)

# Source: PubChem BioAssay AID504770 (ICCB-Longwood Screening Facility, Harvard Medical School, 2011)
